Assay results taken from PubChem BioAssay (NCATS).
Records with an inconclusive call do not appear. Where a call stands in place of a potency, no number is given. Values without a mark were called inactive. The source made the active and inactive calls. Calls follow the shape of the dose curve; as a rule, active = well fitted inhibition curve with a large enough effect; inconclusive = small, poorly fitted or top-dose-only effect; inactive = no such curve, though single readings can be large or run the other way.

Assays:
[1] = system: Zika virus NS2B-NS3 protease (unlinked complex); experiment: Primary screen GU Rhodamine qHTS for Zika virus inhibitors: Unlinked NS2B-NS3 protease assay (AID 1347159); also: nearly all actives have a fitted effect of over 60% in size
Method in brief: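 Percent inhibition came from the 15-min rise in Rhodamine110 fluorescence (1.5 microM substrate, ~15% conversion), normalized to no-inhibitor and no-enzyme wells and Hill-fitted. Unlinked protease, 25 nM, pH 8.0 Tris buffer; compounds up to 114 microM, 15-min preincubation.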

[2] = system: Zika virus NS2B-NS3 protease (linked construct); experiment: Primary screen NINDS Rhodamine qHTS for Zika virus inhibitors (AID 1347160); also: nearly all actives have a fitted effect of over 55% in size
Method in brief: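 Rhodamine110-peptide cleavage (1.5 µM substrate) by 25 nM linked NS2B-NS3 enzyme at pH 8.0 (Tris, Tween 20), after 15 min RT preincubation with compounds; 15-min fluorescence change normalized to controls and Hill-fitted.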

| SMILES | activity change, negative = inhibition [1] | activity change, negative = inhibition [2] | Potency [1] | Potency [2] |
| --- | --- | --- | --- | --- |
| C[C@@H]1O[C@@H](O[C@H]2[C@H](OC(=O)[C@]34CCC(C)(C)C[C@H]3C3=CCC5[C@@]6(C)CC[C@H](O[C@@H]7O[C@H](CO[C@@H]8OC[C@H](O)[C@H](O)[C@H]8O)[C@@H](O)[C@H](O)[C@H]7O)C(C)(C)C6CC[C@@]5(C)[C@]3(C)C[C@H]4O)OC[C@@H](O)[C@@H]2O)[C@H](O)[C@H](O)[C@H]1O[C@@H]1OC[C@H](O)[C@H](O[C@@H]2OC[C@@H](O)[C@H](O)[C@H]2O)[C@H]1O (some centres not stated) | -11.8% [at 19.1 µM] | -14.5% [at 10.7 µM] | – | – |
| C=CC(C)(O)CC/C=C(/C)C(=O)OC1C(OC2OCC(OC3OC(CO)C(O)C(O)C3O)C(OC3OCC(O)C(OC4OC(C)C(O)C(O)C4O)C3O)C2O)COC(OC(=O)C23CCC(C)(C)CC2C2=CCC4C5(C)CCC(OC6OC(CO)C(OC7OC(CO)C(O)C(OC8OCC(O)C(O)C8O)C7O)C(O)C6O)C(C)(C)C5CCC4(C)C2(C)CC3O)C1O (configuration not stated) | 23.5% [at 19.1 µM] | 4.71% [at 10.7 µM] | – | – |
| CCOC(=O)c1ccnc(CNCC(=O)N(CC)CCN(C)C)c1 | – | – | inactive | inactive |
| CC(C)(O)C1CCC2(C)C3C(O)C4C(C13)C42CO (configuration not stated) | – | – | inactive | inactive |
| CCCC1=CC2=C(CO1)C(=O)C(C)(OC(=O)c1c(C)cc(OC)cc1O)C(O)C2 (configuration not stated) | – | – | inactive | inactive |
| C[C@@H](Nc1cc(NS(=O)(=O)N2CCC2)nc(SCc2cccc(F)c2F)n1)[C@@H](O)CO | – | – | inactive | inactive |
| CC(O)C(O)/C=C/C=C/C(=O)O[C@@H]1C=C2COC(=O)[C@]2(O)[C@@]2(C)CCCC(C)(C)C12 (some centres not stated) | – | – | inactive | inactive |
| COc1cc(C(=O)OC[C@H]2O[C@H](O[C@@]3(CO)O[C@@H](CO)[C@H](O)[C@H]3O)[C@H](O)[C@@H](O)[C@@H]2O)ccc1O | – | – | inactive | inactive |
| C=C1[C@@H]2CC[C@@]3(C)[C@H](c4ccoc4)OC(=O)C[C@]13O[C@H]1CC(=O)C(C)(C)[C@H](CC(=O)OC)[C@]12C | – | – | inactive | inactive |
| O=c1ccn(C2OC(CO)C(O)C2O)c(=O)[nH]1 (configuration not stated) | – | – | inactive | inactive |
| C=CC1(C)CC(O)C2(CCC3C(C)(C(=O)O)CCCC3(C)C2=O)C1 (configuration not stated) | – | – | inactive | inactive |
| CC1(C)CCC[C@@]2(C)[C@H]1[C@H](O)C=C1COC(=O)[C@@]12O | – | – | inactive | inactive |
| COc1cc(NC(=O)c2ccccn2)ccc1Cl | – | – | inactive | inactive |
| COc1ccc(C(OC2OC(CO)C(O)C(O)C2O)C(C)O)cc1 (configuration not stated) | – | – | inactive | inactive |
| CC1(C)C(O)CCC2(C)C1C(O)C=C1COC(=O)C12O (configuration not stated) | – | – | inactive | inactive |
| COc1cc(C/C(=C/NC(C)=O)N(CC(=O)Cc2ccccc2)C(C)=O)cc2c1OCO2 | – | – | inactive | inactive |
| CC/C=C/CC1=C(CCCCCCCC(=O)O)CCC1=O | – | – | inactive | inactive |
| CC1=C(C)C(=O)OC(C(C)C2C(O)CC3C4C5OC5C5(O)CC(OC6OC(CO)C(O)C(O)C6O)CC(O)C5(C)C4CCC32C)C1 (configuration not stated) | – | – | inactive | inactive |
| CC1OC(OC2C(CO)OC(OCC3OC(OC(=O)C45CCC(C)(C)CC4C4=CCC6C7(C)CCC(OC8OC(C(=O)O)C(O)C(OC9OC(CO)C(O)C(O)C9O)C8O)C(C)(C)C7CCC6(C)C4(C)CC5)C(O)C(O)C3O)C(O)C2O)C(O)C(O)C1O (configuration not stated) | 16.6% [at 19.1 µM] | 9.74% [at 10.7 µM] | – | – |
| COc1ccc(C2=CC(=O)OC2Cc2ccc(O)cc2)c(O)c1 (configuration not stated) | – | – | inactive | inactive |
| C[C@@H]1CC[C@]2(C(=O)O)CC[C@]3(C)C(=CCC4[C@]5(C)C(CC[C@]43C)C(C)(C)[C@@H](O)[C@H](O)[C@@H]5O)C2[C@]1(C)O (some centres not stated) | – | – | inactive | inactive |
| Cc1coc2c1CC1OC1(C)CCC1OC1(C)C2 (configuration not stated) | – | – | inactive | inactive |
| O=C(O)CCc1cc2ccoc2cc1O[C@@H]1O[C@H](CO[C@@H]2OC[C@](O)(CO)[C@H]2O)[C@@H](O)[C@H](O)[C@H]1O | – | – | inactive | inactive |
| CCC(NC(=O)CC(NC(=O)C(CO)NC(=O)C(CC)NC(=O)c1ccc[nH]1)c1ccccc1)C(=O)O (configuration not stated) | – | – | inactive | inactive |
| COC1=CC(=O)O[C@@H](CCc2ccccc2)[C@@H]1O | – | – | inactive | inactive |
| CC(=O)OC1C(O)CC(O[C@@H]2O[C@H](CO)[C@@H](O)[C@H](O)[C@H]2O)C2CCC3C(=O)OC(c4ccoc4)CC3(C)C21 (some centres not stated) | – | – | inactive | inactive |
